Rows were chosen to be rich in hits. Some 19% of all compounds tested hit in one or more screens of this group.
TDP1 cell CPT – growth inhibition of DT40 Tdp1-/-;hTDP1 cells with camptothecin (screen for TDP1 inhibitors); chicken DT40 Tdp1-/-;hTDP1 cells + 20 nM CPT, ATP luminescence, 48 h; 420,000 tested, 12% active; AID 686979; Potency, µM (doses to about 46.2 µM), most hits filed as inhibitors; note: nearly all actives have a fitted effect of over 55% in size
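Chicken DT40 Tdp1-/- cells stably complemented with human TDP1 were seeded at 400 cells/well in medium containing 20 nM camptothecin, exposed to pin-transferred compounds, and grown at 37 °C for at least 48 hr. Viability was read as ATP luminescence.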
TDP1 cell noCPT – qHTS for Inhibitors of human tyrosyl-DNA phosphodiesterase 1 (TDP1): qHTS in cells in absence of CPT; DT40 Tdp1-/- hTDP1 cells, no CPT, ATP luminescence, 48 h; Potency, µM (doses to about 46.2 µM), actives largely listed as inhibitors; 420,000 tested, 15% active; note: nearly all actives have a fitted effect of over 55% in size
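DT40 Tdp1-/-;hTDP1 cells, no CPT (DMSO vehicle only), 400 cells/well; compounds pin-transferred; ≥48 hr, 37 °C; CellTiter-Glo 30 min RT dark, luminescence read.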
IL1B secr inh – blocks inflammasome-driven IL-1 beta release; AID 743279; activity change, % at 57.5 µM; THP-1 LPS/ATP IL-1B secretion, AlphaLISA, 16 h; stronger effect = lower value; 360,000 tested, 4.7% active; in the data active = activity change below about -50%; inconclusive = mostly about -30% to -49%
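Secreted IL-1B measured by AlphaLISA bead assay after 16 h compound exposure of THP-1 cells; compounds (final up to 57.5 uM) added 1 h before LPS (250 ng/mL) and ATP (1.25 mM) stimulation; lower signal means less secretion.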
HT1080 IDH1KD tx – toxicity to HT-1080 IDH1 knockdown cells (counter line); AID 686971; 360,000 tested, 2% active; HT-1080 IDH1 knockdown viability, ATP luminescence, 48 h; Potency, µM (series often up to 46.1 µM), actives largely listed as cytotoxic
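IDH1KD HT-1080 cells, 750/well, RPMI + 5% FBS; compound pinned after 2 h settling; 48 h, 37 °C; CellTiter-Glo luminescence; % activity normalised to DMSO and no-cell wells; curves fitted, classed by r2 and efficacy.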
HT1080-NT tox – kills 2HG-producing HT-1080-NT fibrosarcoma cells; 360,000 tested, 1.6% active; HT-1080-NT fibrosarcoma viability, CellTiter-Glo ATP luminescence, 48 h; Potency, µM (doses to about 46.1 µM), usual class: cytotoxic;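 note: NT is the 2HG producing partner of a matched IDH1 knockdown line; nearly all actives have a fitted effect of over 55% in size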
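Fibrosarcoma NT cells, 750 per well in 5% FBS RPMI, were exposed to compound for 48 hours. Viability: CellTiter-Glo luminescence.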
Large screens that a line does not name were inactive. Unless noted, calls come from the whole dose curve; as a rule, active = well fitted curve in the direction sought with a large enough effect; inconclusive = small, poorly fitted or top-dose-only effect, or another doubt; inactive = no such curve, though single readings can be large; an effect the other way counts as inactive or inconclusive.

CC(=O)N1CCCc2cc(S(=O)(=O)N3CCCC(C(=O)Nc4ccccc4C)C3)ccc21 (centres undefined)	TDP1 cell CPT inconclusive
O=C(Cc1c(F)cccc1Cl)N1CCN(S(=O)(=O)c2cccs2)CC1	none
COc1ccc(C(=O)NCC(=O)OCc2ccc([N+](=O)[O-])cc2)cc1	none
COc1ccc(CCNC(=O)Cn2c(=O)n(-c3ccc(OC)c(OC)c3)c(=O)c3ccccc32)cc1OC	none (no result: IL1B secr inh, HT1080 IDH1KD tx, HT1080-NT tox)
CCc1ccccc1N=C1S/C(=C/c2ccccc2OCC(=O)N2CCOCC2)C(=O)N1C	TDP1 cell CPT inconclusive, TDP1 cell noCPT inconclusive, IL1B secr inh -71.7, HT1080 IDH1KD tx inconclusive, HT1080-NT tox inconclusive
CCN1C(=O)/C(=C2/Sc3ccc(OC)cc3N2C)SC1=Nc1cccc(O)c1	TDP1 cell CPT 5.8µM, TDP1 cell noCPT 16µM
CCOc1ccc2nc(NC(=O)C3CCCN(S(=O)(=O)c4cccc5nonc45)C3)sc2c1 (centres undefined)	TDP1 cell CPT inconclusive, TDP1 cell noCPT 16µM, HT1080 IDH1KD tx inconclusive
O=C(Nc1nc(-c2ccccc2)cs1)C1c2ccccc2Oc2ccccc21	none
CC1CCCN(c2ccc(C(=O)Nc3cccnc3)cc2[N+](=O)[O-])C1 (centres undefined)	TDP1 cell CPT 16µM, TDP1 cell noCPT inconclusive, IL1B secr inh inconclusive, HT1080 IDH1KD tx inconclusive, HT1080-NT tox inconclusive
O=S1(=O)C[C@@H](N2CC[C@@H](O)C2)[C@H](COCc2ccccc2)N1	none
CCCC1CCC(c2ccc(C(N)=O)cc2)CC1 (centres undefined)	none
O=C(O)C1CC=CCC1C(=O)Nc1ccccc1Cl (centres undefined)	TDP1 cell CPT inconclusive, TDP1 cell noCPT 23.1µM
O=C1C(Cl)=C(NCCCN2CCOCC2)C(=O)c2ccccc21	TDP1 cell CPT 18µM, TDP1 cell noCPT 13µM, IL1B secr inh -96, HT1080 IDH1KD tx inconclusive
O=S(=O)(c1cccc(C(F)(F)F)c1)N1CCN(c2nc(-c3ccccc3)nc3ccccc23)CC1	none (no result: IL1B secr inh, HT1080 IDH1KD tx, HT1080-NT tox)
Cn1c(=O)n(C)c2cc(NS(=O)(=O)c3cccs3)ccc21	none
O=C(CCN1CCN(c2ccccc2)CC1)N/N=C/c1ccccc1O	TDP1 cell CPT inconclusive, HT1080 IDH1KD tx 21µM, HT1080-NT tox inconclusive
C#CCN1C=CC(=O)[C@@H](OC(=O)Nc2ccc(Cl)cc2)[C@H]1c1ccccc1Br	TDP1 cell CPT 21µM, TDP1 cell noCPT 23µM
O=C(/C=C/c1cccc([N+](=O)[O-])c1)Nc1cccc(NC(=O)c2cccs2)c1	TDP1 cell CPT 5.8µM, TDP1 cell noCPT 18µM, IL1B secr inh -60
COC(=O)[C@@]1(Sc2ccc(C)cc2)CC(=O)N[C@@H]1c1ccc(C(F)(F)F)cc1	TDP1 cell CPT 15µM, TDP1 cell noCPT 21µM, IL1B secr inh inconclusive
O=C(COC(=O)c1cc(-c2cccs2)nc2ccccc12)NC1CCS(=O)(=O)C1 (centres undefined)	IL1B secr inh inconclusive
Cc1cccc(NC(=O)c2cc([N+](=O)[O-])ccc2Cl)c1O	TDP1 cell CPT inconclusive, TDP1 cell noCPT inconclusive, IL1B secr inh -50.0
CC(C)(C)c1ccc(/C=C/C(=O)c2ccc(NC3=NCCCS3)cc2)cc1	TDP1 cell CPT 23µM, TDP1 cell noCPT inconclusive, IL1B secr inh -100, HT1080 IDH1KD tx inconclusive, HT1080-NT tox inconclusive
Cc1sc2ncn(CC(=O)Nc3ccccc3F)c(=O)c2c1-c1ccccc1	TDP1 cell noCPT inconclusive, HT1080-NT tox inconclusive
OC1(c2cccc(F)c2)CCN(Cc2ccncc2)CC1	none
CCOc1ccc(CNCc2ccc(C(=O)O)cc2)cc1OC	none
COc1ccc(/C=C2/Sc3ccc(C(=O)NCCCN4CCOCC4)cc3NC2=O)cc1OC	TDP1 cell CPT 4.61µM, TDP1 cell noCPT 2.59µM, HT1080 IDH1KD tx 20.6µM, HT1080-NT tox inconclusive
CCN(CC)CCCn1c2c(c(SCC(=O)Nc3cccc(C)c3C)nc1=O)CCC2	none
CCCC1NC(=O)c2cc3ccccc3cc2-n2c1nc1ccc(C)cc1c2=O (centres undefined)	TDP1 cell CPT inconclusive, TDP1 cell noCPT 18µM
Cc1ccc(NC(=O)c2ccc(NCCCN3CCOCC3)c([N+](=O)[O-])c2)cc1Cl	TDP1 cell CPT inconclusive, TDP1 cell noCPT 20.6µM, IL1B secr inh -66.6, HT1080 IDH1KD tx 18.4µM, HT1080-NT tox 18.4µM
Cc1ccc(C)c(N2CCN(c3nc4ccccc4c(=O)n3-c3ccc(Cl)cc3)CC2)c1	TDP1 cell CPT 5.8µM, TDP1 cell noCPT 21µM (no result: IL1B secr inh, HT1080 IDH1KD tx, HT1080-NT tox)
CN(C)c1nc(C=C(C#N)C#N)c(Cl)n1-c1ccc(F)cc1	TDP1 cell CPT 4.1µM, TDP1 cell noCPT 5.2µM, IL1B secr inh -97, HT1080 IDH1KD tx 4.6µM, HT1080-NT tox 7.3µM
CCN(CC)S(=O)(=O)c1cc(NC(=O)CSc2nc3c(cc2C#N)C(=O)CC(C)(C)C3)ccc1C	TDP1 cell CPT inconclusive, TDP1 cell noCPT 18µM, IL1B secr inh -57, HT1080 IDH1KD tx inconclusive, HT1080-NT tox inconclusive
CN(C(=O)c1ccoc1)c1ccc2ccccc2c1	TDP1 cell CPT 13µM, TDP1 cell noCPT inconclusive
COC(=O)CN1C(=O)C(O)(CC(=O)c2cccc(Br)c2)c2ccccc21 (centres undefined)	TDP1 cell CPT 29.1µM, TDP1 cell noCPT inconclusive
O=S(=O)(c1ccc(NC(=S)N2CCN(c3ccccc3F)CC2)cc1)N1CCOCC1	TDP1 cell CPT inconclusive, TDP1 cell noCPT 18µM, IL1B secr inh inconclusive
COc1ccc(NC(=O)Cc2nnc(SCC(=O)NC3=NCCS3)n2C)cc1	TDP1 cell noCPT inconclusive
COc1ccc(C(=O)N(c2ccc(OC)cc2)S(=O)(=O)c2cccs2)cc1	TDP1 cell CPT inconclusive, TDP1 cell noCPT inconclusive
CC(C)C1C(=O)N(Cc2cn(CCC3OCCO3)nn2)CCS(=O)(=O)N1Cc1ccc(-c2cccc(N(C)C)c2)cc1 (centres undefined)	TDP1 cell noCPT inconclusive
CC(C)CCNC(=O)c1ccc(Cn2c(=S)[nH]c3ccccc3c2=O)cc1	none
CCn1c(=O)cc(OCC(=O)N2CCN(c3cccc(C(F)(F)F)c3)CC2)c2ccccc21	TDP1 cell CPT 16µM, TDP1 cell noCPT 23µM
COC(=O)[C@H](CC(C)C)NC(=O)Cn1cnc2c(SC)nc(N)nc21	none
COC(=O)c1c(-c2ccc3ccccc3c2)csc1NC(=O)Cc1ccc(OC)c(OC)c1	TDP1 cell noCPT 13µM, IL1B secr inh inconclusive
CCC(C)c1c(N)n(S(=O)(=O)c2ccc(C)cc2)oc1=O (centres undefined)	TDP1 cell noCPT inconclusive
O=C1Nc2cc(C(=O)NCCN3CCCCCC3)ccc2S/C1=C\c1ccccc1	TDP1 cell CPT 13µM, TDP1 cell noCPT 11.6µM, IL1B secr inh -92.6, HT1080 IDH1KD tx inconclusive, HT1080-NT tox inconclusive
Cc1cc(C(=O)Nc2cccc3ccccc23)c(C)o1	TDP1 cell CPT 23µM
COc1cc(/C=C/c2sc3ccccc3[n+]2CCCS(=O)(=O)[O-])ccc1O	TDP1 cell CPT inconclusive, TDP1 cell noCPT inconclusive
O=C(Nc1ccc(Cl)c(S(=O)(=O)N2CCOCC2)c1)c1ccccc1-c1ccc(C(F)(F)F)cc1	TDP1 cell CPT inconclusive, TDP1 cell noCPT 16.4µM
CCOc1ncccc1C(=O)Nc1cccc(-c2nc3cccnc3s2)c1	TDP1 cell CPT inconclusive, TDP1 cell noCPT 13µM
O=C(CCCn1cncn1)N1CCCC(N2CCN(c3ccccc3F)CC2)C1 (centres undefined)	none
